Source: PubChem BioAssay (The Scripps Research Institute Molecular Screening Center)
SRC1 inh = SRC1 coactivator transcriptional activity inhibitors, primary screen, cell-based, luminescence; inhibition, % at 3.6 µM; AID 588354, 2011; HEK293 GAL4-SRC1 luciferase reporter; Nuclear receptor coactivator 1 (Homo sapiens), Q15788; 360,000 tested, 0.12% active;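 active means inhibition above the campaign mean plus 3 SD, with each screening campaign given its own cutoff, cut at about 60% in these data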;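 further: 0% = DMSO treated cells and 100% = gossypol at 36 µM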
GalR3 antag = GalR3 antagonists in HEK293 cells, primary screen, cell-based, fluorescence readout | HEK293 GalR3-CNG cAMP membrane potential fluorescence; galR3 body fused to GalR1 C-terminus | inhibition, % at 3 µM | 360,000 tested, 0.44% active | AID 651719, 2012;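 active means inhibition above the screen-wide average plus 3 SD, cut at about 13% in these data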;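 further: forskolin and galanin both at EC90 stimulate the cells; cAMP rise reported by CNG channel membrane potential dye signal; 0% = forskolin plus galanin with DMSO and 100% = forskolin alone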
SRC3 inh = SRC3 coactivator transcriptional activity inhibitors, primary screen, cell-based, luminescence | Nuclear receptor coactivator 3 (Homo sapiens), Q9Y6Q9 | HEK293 GAL4-SRC3 luciferase reporter | inhibition, % at 3.6 µM | 360,000 tested, 0.17% active | AID 588352, 2011;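 active means inhibition above a per-campaign cutoff, the mean of all compounds plus 3 SD, cut at about 60% in these data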;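 further: 0% = DMSO-treated cells and 100% = gossypol-treated cells at 36 µM; higher means less SRC3-driven luciferase light from the GAL4 reporter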
LRH-1 inv ag = LRH-1 (NR5A2) inverse agonists, primary screen, cell-based, luminescence, HEK293T, StAR-luciferase reporter; Nuclear receptor subfamily 5 group A member 2 (Homo sapiens), O00482; LRH-1 transfected, 24 h; inhibition, % at 3.6 µM; 360,000 tested, 0.13% active; AID 602396, 2012;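 active means inhibition above the mean inhibition of all tested compounds plus 3 SD, cut at about 73% in these data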;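 further: 0% = DMSO wells and 100% = reporter-only cells lacking LRH-1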
COUP-TFII inh = NR2F2 transcriptional activity inhibitors, primary screen, cell-based, luciferase reporter, HEK293T, luminescence. AID 686940, 2013. COUP transcription factor 2 (Homo sapiens), P24468. 370,000 tested, 0.7% active. HEK293T NGFI-A luciferase reporter. inhibition, % at 8.6 µM;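 active means inhibition above a per-plate cutoff, mean inhibition of test wells between control levels plus 3 SD, cut at about 38% in these data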;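 further: cells cotransfected with COUP-TFII expression vector driving the NGFI-A reporter; 0% = median of COUP-TF2 test wells and 100% = reporter-only cells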
Target sequence (P24468 whole entry, looked up): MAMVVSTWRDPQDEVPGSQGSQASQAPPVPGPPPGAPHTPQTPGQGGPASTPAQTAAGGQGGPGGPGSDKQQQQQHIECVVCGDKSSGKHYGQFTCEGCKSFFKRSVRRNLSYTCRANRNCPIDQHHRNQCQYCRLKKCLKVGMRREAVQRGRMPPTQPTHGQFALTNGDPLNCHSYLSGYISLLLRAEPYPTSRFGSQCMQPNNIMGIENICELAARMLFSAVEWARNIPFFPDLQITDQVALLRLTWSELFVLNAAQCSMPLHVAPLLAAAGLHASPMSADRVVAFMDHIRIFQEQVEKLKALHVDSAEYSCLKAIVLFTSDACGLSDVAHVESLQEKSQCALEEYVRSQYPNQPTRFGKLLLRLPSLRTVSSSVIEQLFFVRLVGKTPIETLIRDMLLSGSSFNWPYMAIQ
SRC2 inh = inhibition of GAL4-SRC2 driven luciferase reporter, primary screen, SRC2 inhibitor project, cell-based, luminescence; Nuclear receptor coactivator 2 (Homo sapiens), Q15596; HEK293 GAL4-SRC2 luciferase reporter; inhibition, % at 9 µM; 370,000 tested, 0.17% active; AID 651957, 2012;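 active means inhibition above the mean inhibition of all tested compounds plus 3 SD, set per campaign, cut at about 52% in these data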;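 further: 0% = DMSO treated cells and 100% = cells given Gossypol at 36 µM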
GalR3 conf = GalR3 antagonist hit confirmation, cell-based, fluorescence, triplicate; shares compounds with GalR3 antag; HEK293 GalR3 CNG cAMP biosensor, membrane potential fluorescence; galR3 fused to GalR1 carboxy tail; challenged with forskolin and galanin at EC90; inhibition, % at 3 µM; 1,600 tested, 59% active; AID 652245, 2013;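 active means inhibition above the primary screen's cutoff, the mean inhibition of all screened compounds plus 3 SD, cut at about 13% in these data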;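 further: 0% = forskolin plus galanin and 100% = forskolin alone with DMSO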
HEK-CNG parental = nonspecific cAMP agonists in parental HEK-CNG cells, counter-screen for GalR3 antagonist project, cell-based, fluorescence, high throughput. shares compounds with GalR3 antag. HEK293-CNG parental cells, cAMP membrane potential fluorescence; normalised: DMSO wells 0%, forskolin wells 100%. activation, % at 3 µM. 1,600 tested, 10% active. AID 652268, 2013; in the data active means activation above about 1.3%
The depositor's hits bear a star. Hits are enriched below; roughly 1.1% of the tested compounds scored in any of these assays.

Screening CCOC(=O)c1oc2c(c1C)/C(=N/O)CCC2 returned SRC1 inh -34, GalR3 antag 13*, SRC3 inh -31, LRH-1 inv ag -10, COUP-TFII inh -46, SRC2 inh -23, GalR3 conf 2 and HEK-CNG parental 0.
CCCN1C(=O)c2n[nH]c(C)c2C1c1ccc(Br)cc1 (stereo not drawn) was read as GalR3 antag -6, COUP-TFII inh 2 and SRC2 inh 13.
`c1ccc2sc(SCSc3nc4ccccc4s3)nc2c1` gave SRC1 inh -51, GalR3 antag -5, SRC3 inh 1, LRH-1 inv ag -45, COUP-TFII inh 8 and SRC2 inh -23.
`Oc1c(Br)cc(Br)cc1C=NCc1ccc(F)cc1` gave SRC1 inh 0, GalR3 antag 34*, SRC3 inh 13, LRH-1 inv ag -5, COUP-TFII inh -5, SRC2 inh 5, GalR3 conf 5 and HEK-CNG parental 0.
For O=C(C1=C(c2ccccc2)C(=O)c2ccccc2C1=O)c1ccccc1 the results were SRC1 inh 20, GalR3 antag -11, SRC3 inh 82*, LRH-1 inv ag -9, COUP-TFII inh 17 and SRC2 inh 57*.
Screening CC(C)(C)N(Cc1cn(Cc2ccccc2)nn1)S(=O)(=O)c1ccccc1Br returned COUP-TFII inh 10 and SRC2 inh 20.
CS(=O)(=O)c1ncc(Cl)c(C(=O)Nc2ccc3ccccc3c2)n1 was read as SRC1 inh -136, GalR3 antag 20*, SRC3 inh -43, LRH-1 inv ag -59, COUP-TFII inh -18, SRC2 inh 13, GalR3 conf -2 and HEK-CNG parental 0.
For CCCc1[nH]nc2c1C(c1ccc(OC)c(CSC3=NCCS3)c1)C(C#N)=C(N)O2 (stereo not drawn) the results were SRC1 inh -5, GalR3 antag 20*, SRC3 inh 15, LRH-1 inv ag -3, COUP-TFII inh 8, SRC2 inh -5, GalR3 conf 3 and HEK-CNG parental 1.
`CCOC(=O)c1ccc(NC(=O)c2nc[nH]c2C(=O)NC2CCN(C(=O)OC(C)(C)C)CC2)cc1` gave SRC1 inh -13, GalR3 antag 17*, SRC3 inh 1, LRH-1 inv ag 16, COUP-TFII inh -9, SRC2 inh -11, GalR3 conf 10 and HEK-CNG parental 0.
`COC(=O)C1=C(C)N(C)C(=NCc2ccc(OC)cc2)NC1c1cccc(C(F)(F)F)c1` (stereo not drawn) gave GalR3 antag -6, COUP-TFII inh -25 and SRC2 inh -15.
O=C(Nc1ccc(OCc2ccccc2)cc1)Nc1ccccc1C(=O)NCCCN1CCOCC1 was read as SRC1 inh -19, GalR3 antag 17*, SRC3 inh 0, LRH-1 inv ag -1, COUP-TFII inh -14, SRC2 inh -27, GalR3 conf 8 and HEK-CNG parental 0.
For C#Cc1ccc([C@@H]2C=C(C(=O)Nc3ccccc3)O[C@H](OCC)[C@H]2CCCO)cc1 the results were SRC1 inh 8, SRC3 inh -3, LRH-1 inv ag 1, COUP-TFII inh -49, SRC2 inh 12, GalR3 conf 4 and HEK-CNG parental 0.
